Where “and” joins values, the source holds several entries; their conditions need not be identical. Identical values can stand only once. Records with an inconclusive call do not appear. Where a structure was tested more than once in an assay, its records may differ in their call. Calls of active or inactive are those of the source. Unless noted, calls come from the whole dose curve; as a rule, active = well fitted curve in the direction sought with a large enough effect; inconclusive = small, poorly fitted or top-dose-only effect, or another doubt; inactive = no such curve, though single readings can be large; an effect the other way counts as inactive or inconclusive.
Assays:
[1] = qHTS assay for measurement of the activity of small molecule inhibitors on Zika virus induced Caspase-3 activity in human astrocytoma cells (AID 1224859); note: potency is the fitted concentration of half-maximal effect
Procedure, shortened: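 Compound added 1 h pre-infection; ZIKV 2 FFU/cell on SNB-19 cells, 6 h, 37 C/5% CO2. Caspase-Glo 3/7 luminescence; values as % inhibition of ZIKV-induced caspase activity.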

[2] = qHTS Screen of the MIPE 4.0 Collection Against Ewings Sarcoma (RDES) (AID 1259252); note: nearly all actives have a fitted effect of over 35% in size; note: potency is the fitted concentration of half-maximal effect
Procedure, shortened: (§1)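 Measured: ATP luminescence (CellTiter-Glo) 10 min after reagent addition, following 48 h drug treatment. Relative luciferase units converted to percent activity, with no-cell wells as full and DMSO wells as zero inhibition.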

[3] = qHTS Screen of the MIPE 4.0 Collection Against Ewings Sarcoma (TC71) (AID 1259253); note: nearly all actives have a fitted effect of over 40% in size; note: potency is the fitted concentration of half-maximal effect
Procedure, shortened: as §1

[4] = qHTS Screen of the MIPE 4.0 Collection Against Ewings Sarcoma (EW8) (AID 1259255); note: nearly all actives have a fitted effect of over 35% in size; note: potency is the fitted concentration of half-maximal effect
Procedure, shortened: as §1

[5] = qHTS Screen of the MIPE 4.0 Collection Against Ewings Sarcoma (TC32) (AID 1259256); note: nearly all actives have a fitted effect of over 45% in size; note: potency is the fitted concentration of half-maximal effect
Procedure, shortened: as §1

[6] = NS1 protein of Zika virus - qHTS assay to identify small molecule inhibitors in human HEK 293 cells (AID 1347053); note: nearly all actives have a fitted effect of over 55% in size; note: potency is the fitted concentration of half-maximal effect
Procedure, shortened: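 HEK 293 cells pretreated with compound for 1 h, then infected with ZIKV MR766 (MOI 0.5) for 24 h at 37 C. NS1 detected by TR-FRET with two anti-NS1 antibodies; normalized to uninfected (0%) and infected (100%) wells.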

[7] = P-glycoprotein substrates identified in KB-8-5-11 adenocarcinoma cell line, qHTS therapeutic library screen (AID 1346987); note: nearly all actives have a fitted effect of over 65% in size; note: potency is the fitted concentration of half-maximal effect
Procedure, shortened: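 P-gp-mediated resistance screen: KB-8-5-11 cells treated 72 h with compounds in dose-response. CellTiter-Glo viability.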

[8] = Natriuretic polypeptide receptor (hNpr1) antagonism - Pilot counterscreen GloSensor control cell line (AID 1347045; calls by dose curve; note: series mostly up to about 38 µM)
Procedure, shortened: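 This counterscreen uses HEK293 cells expressing the GIP/pGS-40F cGMP biosensor. Compound-treated cells are challenged with 50 uM sodium nitroprusside, and the luciferase signal is compared before and after stimulation.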

[9] = molecular target: Atrial natriuretic peptide receptor 1 (Homo sapiens) (UniProt P16066); assay: Natriuretic polypeptide receptor (hNpr1) antagonism - Pilot screen (AID 1347049; calls by dose curve;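 note: agonist-evoked cGMP luminescence read 20 min after hNppA addition; potency is the fitted concentration of half-maximal effect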)
Atrial natriuretic peptide receptor 1 (Homo sapiens), sequence (P16066 whole entry, looked up): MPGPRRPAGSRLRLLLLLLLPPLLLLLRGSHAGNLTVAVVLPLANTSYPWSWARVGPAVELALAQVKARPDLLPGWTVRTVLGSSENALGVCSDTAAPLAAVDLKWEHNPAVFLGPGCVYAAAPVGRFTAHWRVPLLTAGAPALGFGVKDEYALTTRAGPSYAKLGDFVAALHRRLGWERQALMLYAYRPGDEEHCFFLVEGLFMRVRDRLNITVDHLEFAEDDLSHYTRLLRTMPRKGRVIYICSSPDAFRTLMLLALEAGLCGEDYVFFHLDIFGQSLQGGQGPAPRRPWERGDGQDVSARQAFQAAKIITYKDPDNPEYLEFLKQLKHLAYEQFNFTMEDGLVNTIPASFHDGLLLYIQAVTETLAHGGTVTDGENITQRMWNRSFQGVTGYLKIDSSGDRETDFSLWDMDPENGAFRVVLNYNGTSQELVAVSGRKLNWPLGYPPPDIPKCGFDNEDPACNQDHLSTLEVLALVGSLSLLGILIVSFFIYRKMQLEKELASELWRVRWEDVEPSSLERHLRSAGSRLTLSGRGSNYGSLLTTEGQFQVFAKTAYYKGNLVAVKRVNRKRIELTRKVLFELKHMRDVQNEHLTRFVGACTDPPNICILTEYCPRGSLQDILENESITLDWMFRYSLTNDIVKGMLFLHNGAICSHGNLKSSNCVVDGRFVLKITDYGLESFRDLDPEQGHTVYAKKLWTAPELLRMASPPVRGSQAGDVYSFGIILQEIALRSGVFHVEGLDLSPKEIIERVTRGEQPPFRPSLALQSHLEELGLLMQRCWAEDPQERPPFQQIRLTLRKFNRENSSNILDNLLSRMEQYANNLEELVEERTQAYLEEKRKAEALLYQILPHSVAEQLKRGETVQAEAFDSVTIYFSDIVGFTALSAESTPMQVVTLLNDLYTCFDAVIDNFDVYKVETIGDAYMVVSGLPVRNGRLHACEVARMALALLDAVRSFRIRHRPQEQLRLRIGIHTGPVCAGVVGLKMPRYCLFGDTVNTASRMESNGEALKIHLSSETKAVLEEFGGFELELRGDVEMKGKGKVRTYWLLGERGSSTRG
Procedure, shortened: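 HEK293 cells co-expressing hNpr1 and the GloSensor pGS-40F cGMP luciferase sensor were preloaded with 2% GloSensor reagent for 2 h. Compounds were added for 30 min at room temperature, then cells were stimulated with 0.1 nM hNppA for 20 min before luminescence readout.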

[10] = molecular target: T1, Tyrosine-protein phosphatase non-receptor type substrate 1 (Homo sapiens) + Leukocyte surface antigen CD47 (Homo sapiens) (UniProt P78324+Q08722); assay: CD47-SIRPalpha protein protein interaction - LANCE assay qHTS validation (AID 1347057; active = well fitted curve in the direction sought with a large enough effect in the signal ratio, with a control signal flat, not every such curve was filed as active; the % refers to the signal ratio; note: series mostly up to about 38 µM)
T1 sequence (P78324 whole entry, looked up): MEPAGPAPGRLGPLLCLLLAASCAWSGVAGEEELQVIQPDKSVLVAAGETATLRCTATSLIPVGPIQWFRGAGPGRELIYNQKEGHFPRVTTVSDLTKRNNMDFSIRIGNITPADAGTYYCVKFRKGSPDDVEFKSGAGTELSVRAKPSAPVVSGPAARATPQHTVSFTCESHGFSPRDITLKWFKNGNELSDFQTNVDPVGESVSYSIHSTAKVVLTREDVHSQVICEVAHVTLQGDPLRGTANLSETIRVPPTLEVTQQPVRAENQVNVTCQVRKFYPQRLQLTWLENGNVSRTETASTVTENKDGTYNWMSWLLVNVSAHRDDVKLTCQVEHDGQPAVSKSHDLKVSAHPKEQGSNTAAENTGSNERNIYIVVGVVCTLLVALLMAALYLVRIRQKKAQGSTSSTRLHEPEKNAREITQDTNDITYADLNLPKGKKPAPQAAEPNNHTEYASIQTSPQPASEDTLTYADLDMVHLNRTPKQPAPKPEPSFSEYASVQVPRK
T1 sequence (Q08722 whole entry, looked up): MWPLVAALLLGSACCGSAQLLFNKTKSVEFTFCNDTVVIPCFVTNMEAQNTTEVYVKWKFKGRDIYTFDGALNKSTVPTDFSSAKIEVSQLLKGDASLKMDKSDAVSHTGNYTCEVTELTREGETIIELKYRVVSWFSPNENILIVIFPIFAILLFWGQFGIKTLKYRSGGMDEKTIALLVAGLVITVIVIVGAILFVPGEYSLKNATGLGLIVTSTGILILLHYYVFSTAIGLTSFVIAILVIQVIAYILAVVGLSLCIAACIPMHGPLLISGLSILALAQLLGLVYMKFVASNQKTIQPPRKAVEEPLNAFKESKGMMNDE
Procedure, shortened: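 First, His-tagged CD47 and Eu-labelled anti-His antibody met the compound for 30 min; next, site-specifically biotinylated SIRPalpha was added for 30 min; finally streptavidin-APC was added before reading the TR-FRET ratio.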

[11] = molecular target: T1, Tyrosine-protein phosphatase non-receptor type substrate 1 (Homo sapiens) + Leukocyte surface antigen CD47 (Homo sapiens); assay: CD47-SIRPalpha protein protein interaction - HTRF assay qHTS validation (AID 1347058; active = well fitted curve in the direction sought with a large enough effect in the signal ratio, not every such curve was filed as active; the % refers to the signal ratio;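 note: recombinant soluble extracellular CD47 with His tag and biotinylated SIRPalpha domains; series mostly up to about 38 µM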)
Procedure, shortened: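 TR-FRET read (Ch1/Ch2 ratio) of soluble extracellular CD47 and Avi-biotinylated SIRPalpha domains in PBS pH 7.4 with 0.05% IGEPAL; 7-point compound titration. Sequential 30 min room-temperature steps; non-biotinylated SIRPalpha as control inhibitor.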

Measured: Potency

CCC1=C[C@@H]2CN(C1)Cc1c([nH]c3ccccc13)[C@@](C(=O)OC)(c1cc3c(cc1OC)N(C)[C@@H]1[C@@](O)(C(=O)OC)[C@H](OC(C)=O)[C@]4(CC)C=CCN5CC[C@]31[C@@H]54)C2
active: [2] 0.0148 µM | [3] 0.166 µM | [4] 0.0066 µM | [6] 4.18 µM
inactive: [1] | [5]

CNC(=O)c1ccc(-c2cnc3ncc(Cc4ccc5ncccc5c4)n3n2)cc1F
inactive: [1] | [2] | [3] | [4] | [5] | [7] | [6]

CC(C)c1noc(N2CCC(COc3ccc(-c4ccc(S(C)(=O)=O)cc4)nc3)CC2)n1
inactive: [1] | [2] | [3] | [4] | [5] | [7] | [6]

CN1CCN(Cc2ccc(NC(=O)Nc3ccc(Oc4cc(NC(=O)C5CC5)ncn4)cc3)cc2C(F)(F)F)CC1
active: [2] 0.372 µM | [3] 0.132 µM | [4] 0.372 µM | [5] 0.296 µM | [7] 5.8 µM | [6] 1.18 µM
inactive: [1]

CC1COC2(CCN(c3nc(=O)c4cc(C(F)(F)F)cc([N+](=O)[O-])c4s3)CC2)O1 (centres undefined)
inactive: [1] | [2] | [3] | [4] | [5] | [7] | [6]

COc1cc(-c2nn(C3CCC(N4CCN(C(C)=O)CC4)CC3)c3ncnc(N)c23)ccc1NC(=O)c1cc2ccccc2n1C (centres undefined)
active: [2] 1.87 µM | [3] 2.96 µM | [4] 6.62 µM | [5] 3.72 µM
inactive: [1] | [6]
inactive and 20.6 µM (active): [7]

COc1ccc(C(=O)CC2(O)C(=O)Nc3c(Cl)ccc(Cl)c32)cc1 (centres undefined)
active: [2] 2.35 µM | [3] 3.32 µM | [4] 1.48 µM | [5] 1.66 µM | [7] 2.64 µM and 1.16 µM | [6] 1.05 µM
inactive: [1]

O=c1c2ccccc2nc2n1CCc1c-2[nH]c2ccccc12
inactive: [2] | [3] | [4] | [5] | [7] | [8] | [6] | [10] | [11]
active: [1] 7.94 µM | [9] 1.51 µM

NCC(=O)Nc1ccc(-n2nc(C(F)(F)F)cc2-c2ccc3c(ccc4ccccc43)c2)cc1
active: [2] 20.9 µM | [3] 4.18 µM | [4] 18.7 µM | [5] 20.9 µM | [6] 0.0526 µM
inactive: [1]

Cn1cc(-c2ccncc2)c(-c2ccc(OCc3ccc4ccccc4n3)cc2)n1
inactive: [1] | [6]
active: [2] 16.6 µM | [3] 16.6 µM | [4] 20.9 µM | [5] 16.6 µM | [7] 20.6 µM

COc1ccc(F)c(F)c1C(=O)c1cnc(NC2CCN(S(C)(=O)=O)CC2)nc1N
inactive: [1]
active: [2] 2.64 µM | [3] 1.18 µM | [4] 3.72 µM | [5] 2.35 µM | [6] 14.8 µM

Cc1c(C)n(Cc2ccc(-c3ccccc3C(=O)O)cc2)c2ccc(C(=O)N[C@@H](C)c3ccc([N+](=O)[O-])cc3)cc12
inactive: [1] | [2] | [3] | [4] | [5] | [7] | [6]

O=C(CCCCCCNC(=O)c1cnc(N(c2ccccc2)c2ccccc2)nc1)NO
inactive: [1] | [6]
active: [2] 5.9 µM | [3] 5.9 µM | [4] 4.18 µM | [5] 5.26 µM

CC(C)c1cc(-c2n[nH]c(=O)n2-c2ccc3c(ccn3C)c2)c(O)cc1O
active: [2] 0.105 µM | [3] 0.0662 µM | [4] 0.0662 µM | [5] 0.0526 µM | [7] 0.0935 µM
inactive: [1] | [6]

CCN(CC)CCNC(=O)c1ccc2nc(-c3ccccc3)c(-c3ccc(CN4CCC(n5c(=O)[nH]c6ccccc65)CC4)cc3)nc2c1
inactive: [1]
active: [2] 23.5 µM | [3] 23.5 µM | [4] 16.6 µM | [5] 18.7 µM | [7] 3.72 µM | [6] 3.32 µM

OCc1ccc(-c2ccc(-c3ccc(CO)s3)o2)s1
inactive: [1] | [6]
active: [2] 0.0526 µM | [3] 26.4 µM | [4] 0.0074 µM | [5] 18.7 µM
inactive and 3.17 µM (active): [7]

COc1cc(Nc2ncc(F)c(Nc3ccc4c(n3)N(COP(=O)(O)O)C(=O)C(C)(C)O4)n2)cc(OC)c1OC
active: [2] 11.8 µM | [3] 16.6 µM | [4] 7.43 µM | [5] 3.32 µM | [7] 1.66 µM and 2.31 µM and 13 µM
inactive: [1] | [6]

From PubChem BioAssay (NCATS)
